Data as given in PubChem BioAssay.
Active and inactive are the calls of the source. Unless noted, how the calls were made is not given here.

How the values were obtained:
[1] = system: Wnt5a (protein binding on small-molecule microarray); assay: small molecules binding Wnt5a protein – biophysical, small-molecule microarray, 635/667 nm fluorescence, primary screen (AID 1142); conditions: 635 nm fluorescence, higher = more signal;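 further: fluorescence read at 667 nm with signal to noise per printed feature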
[2] = ATP-based viability of Huh7 replicon cells – cell-based, CellTiter-Glo luminescence, basal, 48 h, cytotoxicity control for HCV replication inhibitor project, primary screen (AID 1143); conditions: higher = more signal, called active from +8 up or from −8 down;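 further: Huh7 hepatoma cells carrying a hepatitis C replication reporter with no stimulus; test concentration not given here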
[3] = Pseudomonas biofilm growth suppression – PAO1 strain, BacTiter-Glo luminescence, LB-PBS, primary screen (AID 1144); conditions: P. aeruginosa PAO1 biofilm, 12 h, higher = more signal
[4] = basal CRE-LacZ reporter activity in PC12 – cell-based, unstimulated, primary screen (AID 1145); conditions: no forskolin, luminescence, 4.5 h, higher = more signal, called active from +8 up or from −8 down
[5] = forskolin-driven CRE-LacZ activity in PC12 – cell-based, CRE-LacZ reporter, forskolin-stimulated, primary screen (AID 1146); conditions: luminescence, 4.5 h, higher = more signal, called active from +8 up or from −8 down;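 further: PC12 cells with 6xCRE LacZ reporter stimulated by forskolin 10 µM; beta-galactosidase reporter signal reflecting CREB driven transcription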
[6] = target: Streptavidin (Streptomyces avidinii) (UniProt P22629); assay: compounds binding control protein streptavidin – biophysical, small-molecule microarray, 635/667 nm fluorescence, artefact control for SMM compound annotation, primary screen (AID 1147); conditions: higher = more signal;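 further: signal reflects streptavidin binding to arrayed compounds as a control protein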
[7] = probe aInhba binding on compound microarray – biochemical, small-molecule microarray, 635/667 nm fluorescence, primary screen (AID 1148); conditions: higher = more signal;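 further: score merges 667nm spot fluorescence with signal-to-noise for antibody binding to printed compounds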
Torsin-1A (Homo sapiens) [8] = target: Torsin-1A (Homo sapiens) (UniProt O14656); assay: TOR1A wild-type binding on microarray – cell lysate, small-molecule microarray, lysate, 635/667 nm, primary screen (AID 1149); conditions: COS7 hTOR1A-WT lysate, 635 nm fluorescence, higher = more signal
Torsin-1A (Homo sapiens) [9] = target: Torsin-1A (Homo sapiens) (UniProt O14656); assay: torsin A mutant lysate binding on microarrays – cell lysate, small-molecule microarray, COS7 lysate, 635/667 nm fluorescence, primary screen (AID 1150); conditions: COS7 hTOR1A mutant lysate, 635 nm fluorescence, higher = more signal;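 further: score pools 667 nm emission and signal to noise measuring lysate protein binding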
[10] = system: Sonic hedgehog protein (Shh); assay: Sonic hedgehog microarray binding compounds – biochemical, small-molecule microarray, 635/667 nm fluorescence, primary screen (AID 1151); conditions: 635 nm fluorescence, higher = more signal;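 further: Shh protein binding to compounds spotted on small-molecule microarray slides; score combines spot fluorescence intensity with signal-to-noise across triplicate slides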
[11] = optical density shifts of acrAB sulA E. coli – strain DRC41, OD650, 48 h, E. coli filamentation inducer project, primary screen (AID 1152); conditions: higher = more signal, called active from +8 up or from −8 down;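 further: E. coli MC1000 strain DRC41 lacking acrAB efflux pump and sulA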
[12] = probe aLefty1 binding on compound microarray – biochemical, small-molecule microarray, 635/667 nm fluorescence, primary screen (AID 1153); conditions: higher = more signal;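 further: score merges spot fluorescence with signal-to-noise ratio from the scanned slide images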
[13] = plasmodial surface anion channel blockers, osmotic lysis – cell-based, P. falciparum Indochina, OD700, 1 h, primary screen (AID 1154); conditions: P. falciparum Indochina infected RBC osmotic lysis, higher = more signal, called active from +8 up or from −8 down
[14] = plasmodial surface anion channel blockers, osmotic lysis – cell-based, P. falciparum Indochina, OD700, 2 h, primary screen (AID 1155);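 further: lysis reports solute entry through the parasite surface anion channel PSAC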; conditions: P. falciparum Indochina infected erythrocytes, higher = more signal, called active from +8 up or from −8 down
[15] = changes in parasitized red cell lysis, either direction – P. falciparum Indochina, OD700, 3 h, PSAC antagonist project, primary screen (AID 1156); conditions: P. falciparum-infected erythrocytes, osmotic lysis, higher = more signal, called active from +8 up or from −8 down
[16] = plasmodial surface anion channel blockers, osmotic lysis – cell-based, P. falciparum Indochina, OD700, 18 h, primary screen (AID 1157); conditions: P. falciparum Indochina infected erythrocytes, osmotic lysis OD700, 18 h; higher = more signal, called active from +8 up or from −8 down
[17] = S6 kinase pathway phospho-S6 level changes – cell-based, A549, cytoblot, luminescence, serum-stimulated, primary screen (AID 1158); conditions: 5 h, higher = more signal;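 further: serum-stimulated A549 lung adenocarcinoma cells; signal is phosphorylated S6 detected by cytoblot immunostaining with HRP secondary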
[18] = target: NADPH oxidase 2 (Homo sapiens) (UniProt P04839); assay: compounds shifting NOX2 Amplex Red fluorescence – cell-based, HEK293-NOX2, PMA-stimulated, NOX inhibitor project, primary screen (AID 1159); conditions: 45 min, higher = more signal, called active from +8 up or from −8 down; further: test concentration not given here
[19] = target: NADPH oxidase 4 (Homo sapiens) (UniProt Q9NPH5); assay: compounds shifting NOX4 Amplex Red fluorescence – cell-based, HEK293-NOX4, tetracycline-induced, NOX inhibitor project, primary screen (AID 1160); conditions: HEK293-NOX4, Amplex Red H2O2 fluorescence, 45 min; higher = more signal, called active from +8 up or from −8 down
[20] = target: NADPH oxidase 5 (Homo sapiens) (UniProt Q96PH1); assay: compounds shifting NOX5 Amplex Red fluorescence – cell-based, HEK293-NOX5, NOX inhibitor project, primary screen (AID 1161); conditions: HEK293-NOX5, ionomycin, 45 min, higher = more signal
Chain of NADPH oxidase 5 (Homo sapiens) (Q96PH1 whole entry, looked up): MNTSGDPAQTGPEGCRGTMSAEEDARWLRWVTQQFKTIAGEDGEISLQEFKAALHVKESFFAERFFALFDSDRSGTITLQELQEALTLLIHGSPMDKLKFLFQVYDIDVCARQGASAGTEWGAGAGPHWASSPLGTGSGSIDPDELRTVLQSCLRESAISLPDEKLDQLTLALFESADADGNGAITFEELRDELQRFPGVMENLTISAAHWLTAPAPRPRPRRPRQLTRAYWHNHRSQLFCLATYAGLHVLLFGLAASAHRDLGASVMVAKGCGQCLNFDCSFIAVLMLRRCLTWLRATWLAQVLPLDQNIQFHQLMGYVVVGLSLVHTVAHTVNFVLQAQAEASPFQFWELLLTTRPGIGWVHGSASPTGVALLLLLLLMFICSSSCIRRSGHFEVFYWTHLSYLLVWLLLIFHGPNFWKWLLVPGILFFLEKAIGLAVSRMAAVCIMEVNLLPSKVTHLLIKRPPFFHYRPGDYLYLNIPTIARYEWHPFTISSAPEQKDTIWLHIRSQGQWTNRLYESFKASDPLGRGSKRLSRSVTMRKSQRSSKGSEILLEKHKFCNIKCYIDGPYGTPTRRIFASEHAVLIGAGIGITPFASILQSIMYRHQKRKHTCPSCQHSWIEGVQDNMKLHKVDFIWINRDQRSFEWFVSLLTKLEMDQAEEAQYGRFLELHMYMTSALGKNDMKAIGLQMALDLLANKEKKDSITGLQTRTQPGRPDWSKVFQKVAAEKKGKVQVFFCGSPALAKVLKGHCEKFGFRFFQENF

Chain of Streptavidin (Streptomyces avidinii) (P22629 whole entry, looked up): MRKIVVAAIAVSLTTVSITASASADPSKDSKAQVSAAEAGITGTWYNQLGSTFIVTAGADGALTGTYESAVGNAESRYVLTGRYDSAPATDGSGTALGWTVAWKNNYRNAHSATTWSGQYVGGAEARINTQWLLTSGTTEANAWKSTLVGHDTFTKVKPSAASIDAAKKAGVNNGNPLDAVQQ
Chain of Torsin-1A (Homo sapiens) (O14656 whole entry, looked up): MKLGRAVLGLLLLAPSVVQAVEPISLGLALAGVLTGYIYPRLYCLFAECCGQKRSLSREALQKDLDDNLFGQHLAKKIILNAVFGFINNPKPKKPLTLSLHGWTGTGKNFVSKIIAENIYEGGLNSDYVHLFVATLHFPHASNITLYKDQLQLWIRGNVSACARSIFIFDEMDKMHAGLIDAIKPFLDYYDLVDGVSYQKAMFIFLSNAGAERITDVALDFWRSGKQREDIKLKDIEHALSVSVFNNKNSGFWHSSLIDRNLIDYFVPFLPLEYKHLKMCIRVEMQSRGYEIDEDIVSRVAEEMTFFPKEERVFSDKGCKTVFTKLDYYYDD
Chain of NADPH oxidase 2 (Homo sapiens) (P04839 whole entry, looked up): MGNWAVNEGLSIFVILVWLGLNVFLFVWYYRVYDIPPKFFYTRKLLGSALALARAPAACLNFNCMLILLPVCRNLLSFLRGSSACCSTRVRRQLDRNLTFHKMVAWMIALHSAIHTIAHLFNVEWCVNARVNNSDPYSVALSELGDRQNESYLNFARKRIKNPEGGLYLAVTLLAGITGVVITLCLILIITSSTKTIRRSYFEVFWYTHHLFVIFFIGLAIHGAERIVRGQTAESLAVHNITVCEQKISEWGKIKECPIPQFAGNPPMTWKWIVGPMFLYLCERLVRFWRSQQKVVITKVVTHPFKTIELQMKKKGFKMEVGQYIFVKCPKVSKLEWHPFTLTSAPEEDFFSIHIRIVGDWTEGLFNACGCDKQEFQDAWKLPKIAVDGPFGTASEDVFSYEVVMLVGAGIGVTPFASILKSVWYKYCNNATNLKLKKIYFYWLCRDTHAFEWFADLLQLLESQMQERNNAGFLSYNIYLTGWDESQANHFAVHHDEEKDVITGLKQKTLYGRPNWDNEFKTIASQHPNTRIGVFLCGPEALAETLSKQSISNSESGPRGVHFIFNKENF
Chain of NADPH oxidase 4 (Homo sapiens) (Q9NPH5 whole entry, looked up): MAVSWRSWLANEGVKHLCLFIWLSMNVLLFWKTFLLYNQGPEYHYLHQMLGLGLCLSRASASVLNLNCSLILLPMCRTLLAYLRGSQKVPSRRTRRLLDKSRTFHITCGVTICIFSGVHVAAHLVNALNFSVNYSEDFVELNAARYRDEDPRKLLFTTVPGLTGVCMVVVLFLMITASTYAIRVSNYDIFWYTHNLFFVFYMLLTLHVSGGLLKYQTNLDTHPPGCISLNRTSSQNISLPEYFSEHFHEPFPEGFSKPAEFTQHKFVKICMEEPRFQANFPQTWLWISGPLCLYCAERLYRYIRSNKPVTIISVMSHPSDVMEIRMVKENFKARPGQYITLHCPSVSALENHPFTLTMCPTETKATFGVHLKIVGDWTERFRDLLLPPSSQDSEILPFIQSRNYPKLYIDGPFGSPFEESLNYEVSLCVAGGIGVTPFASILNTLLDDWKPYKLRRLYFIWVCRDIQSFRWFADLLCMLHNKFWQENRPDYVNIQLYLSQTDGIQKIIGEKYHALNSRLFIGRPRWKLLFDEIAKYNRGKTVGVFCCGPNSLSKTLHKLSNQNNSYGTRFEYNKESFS

Row | Compound | composite z-score [1] | z-score [2] | z-score [3] | z-score [4] | z-score [5] | composite z-score [6] | composite z-score [7] | composite z-score (Torsin-1A (Homo sapiens) [8]) | composite z-score (Torsin-1A (Homo sapiens) [9]) | composite z-score [10] | z-score [11] | composite z-score [12] | z-score [13] | z-score [14] | z-score [15] | z-score [16] | z-score [17] | z-score [18] | z-score [19] | z-score [20]
1 | CCOC(=O)C1=CC[C@@H](c2ccccc2)N(S(=O)(=O)c2ccc(C)cc2)[C@H]1c1ccccc1I | 0.296 | -2.69 (inactive) | 0.366 (inactive) | 0.566 (inactive) | -0.226 (inactive) | 0.864 | 0.849 | -0.315 | 0.507 | 0.239 | -0.801 (inactive) | 1.24 | 1.18 (inactive) | 0.948 (inactive) | -0.597 (inactive) | 0.631 (inactive) | -0.94 | 0.62 (inactive) | 0.205 (inactive) | 0.721
2 | COc1cc(CO)cc(I)c1O[C@H]1C=C(C(=O)NCCO)C[C@@H]2O[C@H]12 | 0.815 | -4.18 (inactive) | -0.583 (inactive) | 3.65 (inactive) | 3.07 (inactive) | 0.717 | -0.0589 | 1.58 | 0.125 | 1.59 | -0.211 (inactive) | 0.369 | 11.1 (active) | 3.45 (inactive) | 2.06 (inactive) | 2 (inactive) | 0.179 | 1.46 (inactive) | -0.691 (inactive) | -6.01
3 | CC1=C([C@H](O)CCc2ccccc2)[C@H](CO)n2c(=O)n(-c3ccccc3)c(=O)n2C1 | -0.0682 | -1.13 (inactive) | -1.21 (inactive) | 0.399 (inactive) | 0.0978 (inactive) | -0.141 | -0.202 | 0.217 | -0.485 | 0.359 | 2.91 (inactive) | -0.06 | 1.44 (inactive) | -0.657 (inactive) | -0.237 (inactive) | -1.48 (inactive) | 1.77 | -0.53 (inactive) | -0.429 (inactive) | 0.218
4 | CCOC(=O)C[C@H]1[C@H](OC(=O)c2cc3ccccc3oc2=O)[C@@H](NC(=O)CC(C)C)c2cc(OCCCO)ccc2N1C(=O)Cc1ccc(OC)cc1 | 0.221 | -0.387 (inactive) | 1.19 (inactive) | 1.02 (inactive) | -0.505 (inactive) | 0.0665 | -0.128 | -0.0652 | 0.304 | 0.97 | -0.752 (inactive) | -0.193 | 5.95 (inactive) | 0.711 (inactive) | 0.863 (inactive) | 0.5 (inactive) | -0.0561 | 0.166 (inactive) | 0.381 (inactive) | 1.38
5 | CC(C)NC(=O)[C@@]1(C)c2ccccc2C(=O)N(Cc2ccccc2)[C@H]1c1ccc(CO)cc1 | -0.442 | -2.24 (inactive) | 0.0156 (inactive) | -0.592 (inactive) | -1.08 (inactive) | -1.23 | -0.312 | 0.654 | 1.39 | 0.504 | 1.31 (inactive) | -0.0796 | 4.68 (inactive) | -0.883 (inactive) | -0.171 (inactive) | -0.851 (inactive) | 1.64 | -1.34 (inactive) | 0.485 (inactive) | 0.872
6 | CCCC[C@H]1C[C@@H]1[C@@H]1N(C(C)=O)[C@H](c2cccc(OC)c2)CC12CC2 | -0.0718 | -0.338 (inactive) | 0.824 (inactive) | 0.583 (inactive) | -0.0157 (inactive) | 0.361 | 0.0111 | -0.53 | 0.0852 | -0.784 | -1.17 (inactive) | 0.416 | 3.6 (inactive) | 0.984 (inactive) | 1.1 (inactive) | 0.692 (inactive) | -0.168 | -0.927 (inactive) | 0.998 (inactive) | -2.9
7 | COCCOC(=O)N1C(=O)[C@@]2(c3cc(C#CCCO)ccc31)[C@H](c1ccc(OCCO)cc1)N1[C@H](c3ccccc3)[C@H](c3ccccc3)OC(=O)[C@H]1[C@@H]2C(=O)N1CCCCCCC1 | 0.827 | -1.31 (inactive) | 0.542 (inactive) | -0.459 (inactive) | 2.51 (inactive) | 1.79 | 1.48 | 0.862 | 0.726 | 1.97 | -0.453 (inactive) | 2.13 | 1.96 (inactive) | 0.877 (inactive) | -0.564 (inactive) | 0.115 (inactive) | -0.23 | 1.5 (inactive) | 1.02 (inactive) | 1.86
8 | COc1ccc([Si](C)(C)[C@@H]2[C@@H](CC(=O)N3Cc4ccccc4C[C@H]3CO)O[C@]3(C(=O)N(Cc4ccc(N5CCOC5=O)cc4)c4ccccc43)[C@H]2C)cc1 | -0.0088 | -4.75 (inactive) | -0.081 (inactive) | 0.949 (inactive) | -0.888 (inactive) | -0.0492 | -0.128 | 0.438 | 0.702 | 1.96 | 0.378 (inactive) | -0.0868 | 8.18 (active) | 1.59 (inactive) | 0.374 (inactive) | 0.892 (inactive) | 0.982 | 0.393 (inactive) | 1.15 (inactive) | 1.88
9 | C=CCC(OC(C)=O)[C@@H]1[C@@H](N(Cc2cc3ccccc3o2)C(=O)c2cccc3ccccc23)c2cc(OCCCO)ccc2N1C(=O)c1ccc2ccccc2n1 (stereo not given in full) | 0.0394 | -1.35 (inactive) | -0.399 (inactive) | 2.6 (inactive) | -0.273 (inactive) | 0.0002 | -0.0131 | 0.866 | -0.661 | 0.151 | 0.595 (inactive) | -0.239 | 1.53 (inactive) | 0.26 (inactive) | 0.266 (inactive) | 0.506 (inactive) | 0.231 | 0.889 (inactive) | -0.605 (inactive) | -1.64
